{"source": "PubChem BioAssay (NCI)", "note": "Values joined by “and” are separate entries in the source; they are usually repeats but may differ in a detail not shown here. Equal entries are not always repeated. Compounds without any hit were thinned out: in the full panel of roughly 83,000, 20% have a hit.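 Percent growth is the endpoint: 0 to 100 indicates growth inhibition (40 means 60% inhibition), 0 means no net growth, and negative values indicate cell death.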 Values without a mark were called inactive. Active and inactive are the calls of the source. The calls were made as follows: active = growth percent below 10; inactive = the rest.", "data": [{"test_system": "HL-60(TB) leukemia", "test": "NCI-60 one-dose screen, 48 h (100 = growth as untreated, 0 = no growth, -100 = all killed)", "details": "10 µM unless noted", "values": [{"smiles": "CC(C)=CCc1cc2c(cc1O)C1=C(C(=O)C3=C(NCCS3(=O)=O)C1=O)C(C=C(C)C)O2", "note": "(stereo not given)", "growth": "-35.2% (active)"}, {"smiles": "O=S(=O)(Nc1ccc(Cl)c(C(F)(F)F)c1)c1ccc(-c2cnc(C3CC3)o2)cc1", "growth": "-38.6% (active)"}, {"smiles": "COc1ccc(Nc2nnc(SCc3ccccc3F)s2)cc1", "growth": "86%"}, {"smiles": "CC(C)c1ccc2c(c1)CCC1C2CCCC1(C)NCc1ccccc1", "note": "(stereo not given)", "growth": "22.9%"}, {"smiles": "Nc1nccc2c1ccn2-c1ccc(NC(=O)Nc2cccc(C(F)(F)F)c2)cc1", "growth": "117%"}, {"smiles": "O=C(O)c1cc(=O)[nH]c(=O)[nH]1", "growth": "109% and 106%"}, {"smiles": "CCN1CC(=O)N(/N=C2\\C(=O)Nc3ccccc32)C1=S", "growth": "82.7%"}, {"smiles": "Nc1ncnc2c1c(-c1cccc(Cl)c1)nn2CC(=O)N1CCOCC1", "growth": "101%"}, {"smiles": "O=C(Nn1c2c(sc1=NCc1ccccc1)C(=O)c1ccccc1C2=O)c1cc2ccc1CCc1ccc(cc1)CC2", "growth": "27%"}, {"smiles": "O=C1/C(=C/c2ccccc2)SC(=S)N1CCc1ccc(O)cc1", "growth": "94.9%"}, {"smiles": "COc1ccc(-c2nsc3c2NC(=O)CC3c2ccc(F)cc2)cc1", "note": "(stereo not given)", "growth": "7.88% (active)"}, {"smiles": "COc1ccc(/C=C/C(=O)O)cc1OC", "growth": "103% and 102%"}, {"smiles": "CN1CCN(c2ccc(NC(=O)c3cncnc3Nc3ccc(OCc4ccccn4)c(Cl)c3)cc2)CC1", "growth": "-57.9% (active)"}, {"smiles": "O=C(Cc1ccc(/C=C/C(=O)c2ncc[nH]2)cc1)Nc1ccccc1", "growth": "7.76% (active)"}, {"smiles": "COc1cccc2c1nc1cccc(OC)c1[n+]2[O-]", "growth": "0.0729% (active)"}, {"smiles": "C#CCn1cc(C=C2C(=O)NC(=S)NC2=O)c2cc(Cl)ccc21", "growth": "-4.45% (active)"}, {"smiles": "N#CC1=C(N)n2nc(-c3ccncc3)nc2NC1c1cccc2ccccc12", "note": "(stereo not given)", "growth": "89.8%"}, {"smiles": "CCOc1ccc(/C=N/Nc2cc(C)nc3ccc(Cl)cc23)cc1", "growth": "-51.7% (active)"}, {"smiles": "CCN(CC)CCCC(C)N(Cc1ccccc1)CC(O)c1ccc(Cl)cc1", "note": "(stereo not given)", "growth": "101% and 106%"}, {"smiles": "O=[N+]([O-])c1ccccc1/C=N\\Nc1ccccc1", "growth": "82.5% and 87.4%"}, {"smiles": "O=C(O)c1ccc(S(=O)(=O)O)cc1", "growth": "115%"}, {"smiles": "Oc1ccc(/C=N/N=C2c3ccccc3-c3ccccc32)c(O)c1", "growth": "71.7%"}, {"smiles": "CC(C)=CCC[C@](C)(O)[C@H]1CC[C@]2(C)[C@@H]1CC[C@@H]1[C@@]3(C)Cc4nccnc4C(C)(C)[C@@H]3CC[C@]12C", "growth": "67.8%"}, {"smiles": "Cc1cc(C)c(N)c(Br)c1", "growth": "97.9% and 69%"}, {"smiles": "O=C1C2C3C=CC(O3)C2C(=O)N1Nc1ccccc1", "note": "(stereo not given)", "growth": "102%"}, {"smiles": "C=CCn1c(C)nc2cc(Nc3nc(Nc4ccc5nc(C)n(CC=C)c5c4)nc4ccccc34)ccc21", "growth": "84%"}, {"smiles": "N#C/C(=N\\Nc1ccc(Cl)cc1)C(=O)C1CC1", "growth": "62.8%"}, {"smiles": "CN(Cc1cc(Cl)cc(Cl)c1O)Cc1cc(Cl)cc(Cl)c1O", "growth": "53.1%"}, {"smiles": "COc1cc(CNC(=O)CCCC/C=C/C(C)C)ccc1OCc1nnc(Nc2ccccc2F)o1", "growth": "89.7%"}, {"smiles": "CC[C@H](C)C(=O)O[C@H]1CCC=C2C=C[C@H](C)C(CCC3C[C@@H](O)CC(=O)O3)[C@H]21", "note": "(stereo not given in full)", "growth": "97.8%"}, {"smiles": "CCCCCCCCCCCCCCCCCC1=NCCN1CCO", "growth": "36.3%"}, {"smiles": "COc1ccc2c(c1)C(=O)c1c-2c(OCCN(C)C)nc2cc(OC)ccc12", "growth": "27.2%"}, {"smiles": "COc1cc(CNC(=O)CCCCC[P+](c2ccccc2)(c2ccccc2)c2ccccc2)c(OC)c2c1OCO2", "growth": "-2.75% (active)"}, {"smiles": "O=C1c2cccc3cccc(c23)C(=O)N1CC#Cc1ccc2c3c(cccc13)C(=O)N(CCO)C2=O", "growth": "112%"}, {"smiles": "CCCCn1c(-c2ccc(F)cc2)nc2cc(OC)c(OC)cc2c1=O", "growth": "67.1%"}, {"smiles": "CC(C)(C)n1cc(-c2ccnc(NCCCNS(=O)(=O)c3ccc(F)cc3)c2)c(-c2cccc(F)c2)n1", "growth": "38.2%"}, {"smiles": "CN(C)c1ccc2nc3ccc(=O)cc-3sc2c1", "growth": "-21.3% (active) and -7.59% (active)"}, {"smiles": "Nc1c(C(=O)Nc2ccncc2)sc2nc3c(cc12)CCCCCC3", "growth": "67.1%"}, {"smiles": "N#Cc1ccc(OC(=O)Nc2cc(Cl)cc(Cl)c2)cc1", "growth": "-0.568% [100 µM] (active)"}, {"smiles": "O=C1N=NC2=C1c1c3ccccc3c(O)n1CC2", "growth": "105%"}]}]}
